Activity calls are given as the source filed them. How the source made its calls: active means hit-call score of the fitted dose curve at least 0.9, where 1 is the maximum; inactive means score below 0.9.
Experiments:
[1] = ATG_CRE_CIS: Attagene CIS-FACTORIAL HepG2 Assay for human cAMP Responsive Element (CRE) binding protein 3 (AID 2282926); settings: HepG2 CRE cis-reporter, Attagene multiplexed mRNA; actives raise or lower the signal
In short: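 Transfected HepG2 were treated for 24 hours, then RNA was extracted and reporter cDNA amplified with sequence-specific primers. Labelled fragments were separated by capillary electrophoresis, and the CRE signal was fitted bidirectionally with DMSO as baseline.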

[2] = ATG_DR4_LXR_CIS: Attagene CIS-FACTORIAL HepG2 Assay for human Liver X Receptor (LXR), DR4 submotif (AID 2282929); settings: HepG2 Attagene DR4 cis-reporter, mRNA transcription; actives raise or lower the signal
In short: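 DR4 cis-reporter in HepG2, 24 h exposure. Detection: RT-PCR, 6-FAM labelling, CE fragment analysis. Endpoint fitted bidirectionally, DMSO = baseline.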

[3] = ATG_AP_1_CIS: Attagene CIS-FACTORIAL HepG2 Assay for human Activator Protein 1 (AP-1) (AID 2282931); settings: HepG2 Attagene cis-factorial AP-1 reporter mRNA; actives raise or lower the signal
In short: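 Cis-regulated reporter units transiently expressed in HepG2 report endogenous transcription-factor activity. Signal: reporter mRNA at 24 h, via RT-PCR and fluorescent capillary electrophoresis. Endpoint derived by bidirectional fitting, DMSO as negative control.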

[4] = ATG_AP_2_CIS: Attagene CIS-FACTORIAL HepG2 Assay for human Activator Protein 2 (AP-2) (AID 2282932); settings: HepG2 AP-2 cis-reporter, Attagene transcription factor profiling; actives raise or lower the signal
In short: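 Multiplexed mRNA reporter assay in HepG2: cis-regulated units report endogenous factor activity after 24 h treatment. Fluorescence from capillary electrophoresis of RT-PCR products gives the signal, with DMSO as baseline.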

[5] = biological target: Transcription factor E2F1 (Homo sapiens) (UniProt Q01094); assay: ATG_E2F_CIS: Attagene CIS-FACTORIAL HepG2 Assay for human E2F Transcription Factor 1 (AID 2282935); settings: HepG2 Attagene cis-reporter, E2F reporter RNA transcripts; actives raise or lower the signal
Chain of Transcription factor E2F1 (Homo sapiens) (Q01094 whole entry, looked up): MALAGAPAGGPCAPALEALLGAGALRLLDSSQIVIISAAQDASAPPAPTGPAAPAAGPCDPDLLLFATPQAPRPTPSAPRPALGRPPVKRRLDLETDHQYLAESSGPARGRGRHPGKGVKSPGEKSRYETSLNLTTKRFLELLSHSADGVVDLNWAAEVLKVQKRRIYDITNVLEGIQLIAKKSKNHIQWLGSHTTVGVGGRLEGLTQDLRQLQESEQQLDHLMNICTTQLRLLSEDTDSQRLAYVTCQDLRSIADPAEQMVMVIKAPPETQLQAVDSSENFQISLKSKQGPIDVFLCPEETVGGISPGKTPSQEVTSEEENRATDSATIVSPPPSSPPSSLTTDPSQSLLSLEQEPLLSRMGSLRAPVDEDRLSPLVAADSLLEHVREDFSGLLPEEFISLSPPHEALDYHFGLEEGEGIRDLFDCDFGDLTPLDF
In short: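 Measures reporter transcript levels via RT-PCR with capillary electrophoresis detection in HepG2 cells harboring cis-regulated reporter units; 24 h post-dose; bidirectional curve fitting with DMSO as baseline.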

[6] = ATG_M_61_CIS: Attagene CIS-FACTORIAL HepG2 Assay for M61 Transcription Factor (Internal Marker) (AID 2282937); settings: HepG2 Attagene CIS-FACTORIAL M61 internal marker reporter; actives raise or lower the signal
In short: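 Background-control endpoint: HepG2 cells with cis-regulated reporter constructs, 24 h exposure, reporter mRNA detected via fluorescent primer extension and capillary electrophoresis; values from bidirectional fitting with DMSO baseline.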

[7] = ATG_EGR_CIS: Attagene CIS-FACTORIAL HepG2 Assay for human Early Growth Response 1 (EGR1) (AID 2282938); settings: HepG2 Attagene CIS-FACTORIAL EGR reporter mRNA; actives raise or lower the signal
In short: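 Endpoint derived by bidirectional fitting versus DMSO vehicle. Method: cis-promoter reporter units transfected into HepG2, 24 h dosing, RNA isolation, RT-PCR with 6-FAM primer extension and HpaI digestion, then capillary electrophoresis fluorescence detection.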

[8] = ATG_M_19_CIS: Attagene CIS-FACTORIAL HepG2 Assay for M19 Transcription Factor (Internal Marker) (AID 2282939); settings: HepG2 Attagene CIS-FACTORIAL M19 internal marker reporter; actives raise or lower the signal
In short: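 HepG2 cells transiently transfected with cis-regulated multiplexed reporter units, dosed 24 h. Reporter mRNA quantified by RT-PCR and capillary electrophoresis; internal background marker fitted bidirectionally versus DMSO.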

[9] = ATG_Ets_CIS: Attagene CIS-FACTORIAL HepG2 Assay for human Erythroblast Transformation Specific (ETS) (AID 2282941); settings: HepG2 ETS cis-reporter transcription, actives raise or lower the signal
In short: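 HepG2 cells transfected with multiple cis-regulated reporter units measuring endogenous ETS-driven transcription, 24 h after dosing. Reporter mRNA quantified by RT-PCR with capillary electrophoresis; bidirectional fit relative to DMSO.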

[10] = biological target: Hepatocyte nuclear factor 3-beta (Homo sapiens) (UniProt Q9Y261); assay: ATG_FoxA2_CIS: Attagene CIS-FACTORIAL HepG2 Assay for human Forkhead box A2 (FOXA2) (AID 2282942); settings: HepG2 cis-reporter transcription factor activity, 24 h; actives raise or lower the signal
Chain of Hepatocyte nuclear factor 3-beta (Homo sapiens) (Q9Y261 whole entry, looked up): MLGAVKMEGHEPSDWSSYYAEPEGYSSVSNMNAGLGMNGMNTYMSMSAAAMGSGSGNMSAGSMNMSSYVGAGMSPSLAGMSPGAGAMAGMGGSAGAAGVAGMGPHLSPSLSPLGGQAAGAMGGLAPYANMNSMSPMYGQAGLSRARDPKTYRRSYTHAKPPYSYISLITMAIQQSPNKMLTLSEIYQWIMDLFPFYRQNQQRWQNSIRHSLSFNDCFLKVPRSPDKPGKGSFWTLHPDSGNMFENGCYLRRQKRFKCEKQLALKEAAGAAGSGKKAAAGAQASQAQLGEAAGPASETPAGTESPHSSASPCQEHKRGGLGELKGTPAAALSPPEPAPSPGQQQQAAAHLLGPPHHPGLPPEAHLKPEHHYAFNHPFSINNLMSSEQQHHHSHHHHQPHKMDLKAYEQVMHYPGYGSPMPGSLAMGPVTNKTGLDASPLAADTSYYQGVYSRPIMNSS
In short: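 Measured: reporter mRNA induction or loss in HepG2 transiently carrying multiple cis-regulated reporter units, 24 h after dosing. Quantified by RT-PCR plus capillary electrophoresis, normalised to DMSO.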

[11] = ATG_GATA_CIS: Attagene CIS-FACTORIAL HepG2 Assay for human GATA Binding Protein (AID 2282944); settings: HepG2 GATA cis-element reporter, Attagene multiplex mRNA; actives raise or lower the signal
In short: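 HepG2 cells transiently transfected with multiplexed cis-element reporter units measure endogenous GATA activity; after 24 h compound exposure, reporter mRNA quantified by RT-PCR and capillary electrophoresis. Changes fitted in both directions vs DMSO.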

[12] = ATG_GLI_CIS: Attagene CIS-FACTORIAL HepG2 Assay for human Zinc Finger Protein GLI1 (AID 2282945); settings: HepG2, Attagene cis-factorial reporter mRNA, GLI element; actives raise or lower the signal
In short: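 Transiently transfected HepG2 cells report endogenous transcription factor activity via cis-element-driven reporter units. After 24 h compound exposure, reporter mRNA was measured by RT-PCR with capillary electrophoresis; bidirectional fitting against DMSO baseline.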

[13] = ATG_ISRE_CIS: Attagene CIS-FACTORIAL HepG2 Assay for human Interferon Regulatory Factor 1 (IRF1) binding to an Interferon-Stimulated Response Element (ISRE) (AID 2282948); settings: HepG2 ISRE cis-reporter (Attagene), mRNA transcription readout; actives raise or lower the signal
In short: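 Transiently transfected HepG2 cells carrying cis-element reporter units, dosed 24 hours. Reporter mRNA quantified by RT-PCR, fluorescent primer extension, HpaI digestion and capillary electrophoresis. Bidirectional fitting relative to DMSO.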

[14] = ATG_M_32_CIS: Attagene CIS-FACTORIAL HepG2 Assay for M32 Transcription Factor (Internal Marker) (AID 2282949); settings: HepG2 Attagene cis-factorial M32 reporter, mRNA; actives raise or lower the signal;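 further: background control marker of the multiplexed CIS panel rather than a real target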
In short: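 Internal background marker read-out: RT-PCR/capillary electrophoresis fluorescence of reporter transcripts from transiently transfected HepG2 cells after 24 h chemical exposure. Activity fitted bidirectionally relative to DMSO negative control.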

[15] = ATG_M_06_CIS: Attagene CIS-FACTORIAL HepG2 Assay for M06 Transcription Factor (Internal Marker) (AID 2282950); settings: HepG2 Attagene CIS-FACTORIAL M06 internal marker reporter; actives raise or lower the signal
In short: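 Internal background marker within multiplexed cis-reporter HepG2 system. Cells transiently transfected, dosed 24 h; reporter mRNA measured by RT-PCR, HpaI digestion and capillary electrophoresis. Bidirectional fit relative to DMSO.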

[16] = ATG_MRE_CIS: Attagene CIS-FACTORIAL HepG2 Assay for human Metal Responsive Element (MRE) (AID 2282954); settings: HepG2 MRE cis-reporter transcription, Attagene multiplex; actives raise or lower the signal
In short: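 Fluorescent reporter fragments separated by capillary electrophoresis give mRNA induction for the MRE unit after 24 h treatment of transfected HepG2 cells. Endogenous transcription-factor activity is read; DMSO serves as negative control and baseline.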

[17] = biological target: Paired box protein Pax-6 (Homo sapiens) (UniProt P26367); assay: ATG_Pax6_CIS: Attagene CIS-FACTORIAL HepG2 Assay for human Paired Box 6 (PAX6) (AID 2282956); settings: HepG2 CIS-FACTORIAL PAX6 reporter transcription, RNA readout; actives raise or lower the signal
Chain of Paired box protein Pax-6 (Homo sapiens) (P26367 whole entry, looked up): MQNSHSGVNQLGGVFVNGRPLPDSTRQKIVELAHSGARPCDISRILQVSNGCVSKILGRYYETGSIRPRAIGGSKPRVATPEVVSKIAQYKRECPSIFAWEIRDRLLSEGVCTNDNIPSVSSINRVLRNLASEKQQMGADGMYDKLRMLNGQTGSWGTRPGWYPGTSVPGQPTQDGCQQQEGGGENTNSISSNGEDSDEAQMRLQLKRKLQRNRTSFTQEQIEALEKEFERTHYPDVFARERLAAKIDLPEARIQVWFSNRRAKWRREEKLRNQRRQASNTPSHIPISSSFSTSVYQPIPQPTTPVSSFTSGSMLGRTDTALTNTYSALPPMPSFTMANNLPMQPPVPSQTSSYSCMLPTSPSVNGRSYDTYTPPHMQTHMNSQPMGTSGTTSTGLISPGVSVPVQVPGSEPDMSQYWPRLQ
In short: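 HepG2 cells transiently transfected with cis-promoter-driven multiplexed reporter units sensing endogenous transcription factor activity; 24 h chemical exposure. Reporter mRNA quantified by RT-PCR, 6-FAM labelling, HpaI digestion and capillary electrophoresis; bidirectional fit versus DMSO baseline.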

[18] = ATG_PXRE_CIS: Attagene CIS-FACTORIAL HepG2 Assay for human Pregnane X Receptor Element (PXRE) (AID 2282957); settings: HepG2 Attagene CIS-FACTORIAL PXRE reporter, mRNA; actives raise or lower the signal
In short: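 Multiplexed cis-reporter assay in transiently transfected human HepG2 cells; 24 h chemical exposure. Reporter transcripts quantified by RT-PCR with fluorescent labeling and capillary electrophoresis.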

[19] = biological target: Transcription factor Sp1 (Homo sapiens) (UniProt P08047); assay: ATG_Sp1_CIS: Attagene CIS-FACTORIAL HepG2 Assay for human Specificity Protein 1 (Sp1) (AID 2282961); settings: HepG2 Sp1 cis-reporter transcription, actives raise or lower the signal
Chain of Transcription factor Sp1 (Homo sapiens) (P08047 whole entry, looked up, the tested form may be a part): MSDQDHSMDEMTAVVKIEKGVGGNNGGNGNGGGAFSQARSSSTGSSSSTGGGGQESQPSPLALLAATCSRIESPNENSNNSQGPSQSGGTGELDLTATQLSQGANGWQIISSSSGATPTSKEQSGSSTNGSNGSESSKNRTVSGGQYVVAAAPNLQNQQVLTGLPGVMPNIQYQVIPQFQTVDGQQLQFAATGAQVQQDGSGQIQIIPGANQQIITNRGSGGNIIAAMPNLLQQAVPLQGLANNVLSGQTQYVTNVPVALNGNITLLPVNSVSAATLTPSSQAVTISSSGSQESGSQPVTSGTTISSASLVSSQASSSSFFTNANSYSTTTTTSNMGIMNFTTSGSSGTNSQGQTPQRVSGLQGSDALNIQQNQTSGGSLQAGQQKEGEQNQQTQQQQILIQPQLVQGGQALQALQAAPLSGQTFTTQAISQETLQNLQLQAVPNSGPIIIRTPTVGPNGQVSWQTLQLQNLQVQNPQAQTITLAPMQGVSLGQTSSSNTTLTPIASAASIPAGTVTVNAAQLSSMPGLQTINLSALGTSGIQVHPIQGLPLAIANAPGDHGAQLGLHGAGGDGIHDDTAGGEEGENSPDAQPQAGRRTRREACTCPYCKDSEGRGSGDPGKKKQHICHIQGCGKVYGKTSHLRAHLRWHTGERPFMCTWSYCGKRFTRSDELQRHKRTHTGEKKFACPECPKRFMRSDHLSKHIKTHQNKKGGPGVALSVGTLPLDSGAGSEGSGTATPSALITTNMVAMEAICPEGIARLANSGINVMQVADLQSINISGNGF
In short: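 Endpoint reflects endogenous Sp1 transcriptional activity, not an exogenous fusion protein: HepG2 cells with transfected cis-regulated reporters, 24 h dosing, RT-PCR/capillary electrophoresis mRNA read-out, DMSO-normalised bidirectional fit.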

[20] = biological target: Signal transducer and activator of transcription 3 (Homo sapiens) (UniProt P40763); assay: ATG_STAT3_CIS: Attagene CIS-FACTORIAL HepG2 Assay for human Signal Transducer and Activator of Transcription 3 (STAT3) (AID 2282963); settings: HepG2, Attagene cis-factorial STAT3 reporter transcription; actives raise or lower the signal
Chain of Signal transducer and activator of transcription 3 (Homo sapiens) (P40763 whole entry, looked up): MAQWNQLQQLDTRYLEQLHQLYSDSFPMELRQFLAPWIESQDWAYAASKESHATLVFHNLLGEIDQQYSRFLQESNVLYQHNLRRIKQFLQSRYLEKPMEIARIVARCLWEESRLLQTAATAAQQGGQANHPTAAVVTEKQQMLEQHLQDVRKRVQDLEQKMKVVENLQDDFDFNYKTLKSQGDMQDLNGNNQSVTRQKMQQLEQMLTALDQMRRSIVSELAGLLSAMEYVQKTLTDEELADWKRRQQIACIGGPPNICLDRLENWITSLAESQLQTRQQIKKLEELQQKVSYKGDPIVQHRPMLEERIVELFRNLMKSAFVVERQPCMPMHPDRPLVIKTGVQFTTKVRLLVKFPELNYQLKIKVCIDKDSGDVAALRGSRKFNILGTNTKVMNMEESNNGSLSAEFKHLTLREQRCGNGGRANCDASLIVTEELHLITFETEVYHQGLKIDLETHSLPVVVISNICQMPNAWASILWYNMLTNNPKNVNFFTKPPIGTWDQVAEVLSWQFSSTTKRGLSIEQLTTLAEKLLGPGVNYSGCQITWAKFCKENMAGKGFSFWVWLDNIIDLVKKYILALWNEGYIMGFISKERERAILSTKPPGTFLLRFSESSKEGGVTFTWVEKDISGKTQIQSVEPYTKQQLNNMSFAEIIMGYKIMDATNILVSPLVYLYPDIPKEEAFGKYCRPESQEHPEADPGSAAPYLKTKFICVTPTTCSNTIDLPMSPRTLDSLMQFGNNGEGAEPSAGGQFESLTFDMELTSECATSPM
In short: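 Values derive from bidirectional fits relative to DMSO of reporter mRNA levels, measured by RT-PCR with capillary electrophoresis, in HepG2 cells carrying transiently transfected cis-regulated reporter units and exposed 24 h.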

Measured: AC50

ClCC(Cl)Cl
inactive: [1] | [2] | [3] | [4] | [5] | [6] | [7] | [8] | [9] | [10] | [11] | [12] | [13] | [14] | [15] | [16] | [17] | [18] | [19] | [20]

CCCC=NO
inactive: [1] | [2] | [3] | [4] | [5] | [6] | [7] | [8] | [9] | [10] | [11] | [12] | [13] | [14] | [15] | [16] | [17] | [18] | [19] | [20]

O=C=Nc1ccccc1
active: [18] 11.7 µM
inactive: [1] | [2] | [3] | [4] | [5] | [6] | [7] | [8] | [9] | [10] | [11] | [12] | [13] | [14] | [15] | [16] | [17] | [19] | [20]

Cc1ccc(N(SC(F)(Cl)Cl)S(=O)(=O)N(C)C)cc1
active: [2] 15.2 µM | [7] 11.1 µM | [12] 11.1 µM | [13] 14.7 µM | [16] 15.8 µM | [17] 17.9 µM | [19] 18.8 µM
inactive: [1] | [3] | [4] | [5] | [6] | [8] | [9] | [10] | [11] | [14] | [15] | [18] | [20]

CSc1nc(N=[N+]=[N-])nc(NC(C)C)n1
inactive: [1] | [2] | [3] | [4] | [5] | [6] | [7] | [8] | [9] | [10] | [11] | [12] | [13] | [14] | [15] | [16] | [17] | [19] | [20]
active: [18] 27.2 µM

COC(=O)c1ccccc1S(=O)(=O)NC(=O)Nc1nc(C)cc(C)n1
inactive: [1] | [2] | [3] | [4] | [5] | [6] | [7] | [8] | [9] | [10] | [11] | [12] | [13] | [14] | [15] | [16] | [17] | [18] | [19] | [20]

CC1CCCC1.[C-]#[O+].[C-]#[O+].[C-]#[O+].[Mn]
inactive: [1] | [2] | [3] | [4] | [5] | [6] | [7] | [8] | [9] | [10] | [11] | [12] | [14] | [15] | [16] | [17] | [18] | [19] | [20]
active: [13] 35.2 µM
